The text below walks through data of ChEMBL document CHEMBL3988442, “University of Dundee, Small-Polar-MMV Screening Library” (2021).

The campaign covered roughly 48,000 compounds. About 13,000 (27%) showed an effect of 50% or more. The list shows a part of the results.

In the assay the test system is Wolbachia pipientis. Kind of assay: Anti-Wolbachia Cell-Based Screen. In kind it is functional. Details: scale not given: in the data most compounds retested in dose-response had high values. To be noted: 5 µM.
As for `Cn1cc(-c2noc(C3(C)CCOCC3)n2)cn1`, the “Percent Effect” value was determined as -4.622%. For the compound `CCS(=O)(=O)Nc1ccc2c(c1)C1(CCOCC1)CN2C.O=C(O)C(F)(F)F`, the “Percent Effect” value was 89.45%. On to `COCCC1(CO)CCCN(C(=O)c2cccnc2O)C1` (stereo unspecified), for which the “Percent Effect” value is given as 1.104%. Consider `NC(=O)CN1CCCN(C(=O)c2ccn(-c3cccc(F)c3)n2)CC1`, for which the “Percent Effect” value came to -12.78%.

For the compound `Cc1occc1C(=O)NCC(=O)N1CCCC(c2ccccc2)CC1` (stereo unspecified), the “Percent Effect” value was 4.823%.

Take `Cc1noc([C@@]23CCO[C@@H]2CCN(C(=O)c2cc(C)on2)C3)n1`: the “Percent Effect” value is reported as 4.569%. In the case of `CC1(C(=O)N2CCOCC2)CN(Cc2ncc[nH]2)CCO1` (stereo unspecified), the “Percent Effect” value is 90.74%.

As to `Cn1cccc1C(=O)NCc1cnc2n1CCN(C(=O)c1ccoc1)C2`, the “Percent Effect” value was -3.453%.

As to `CC(=O)NCCc1nc(C(C)C)nn1-c1ccncc1C`, the “Percent Effect” value is -7.062%.

For the compound `COc1ccc(CC2CN(C(=O)c3coc(C)n3)CCO2)cc1` (stereo unspecified), the “Percent Effect” value came out at 123%.

Regarding `COC(=O)CCN1CCCC1c1cccc2c1OCCO2` (stereo unspecified), the “Percent Effect” value is listed as 6.335%. Next, `Cc1occc1C(=O)N1CC[C@@H](N2CCOCC2)[C@@H]1Cc1ccccc1`: 5.558%; `Cc1ncsc1C(=O)N1CCC(O)(CN2CCc3ccccc3C2)C1` (stereo unspecified): 69.3%; `CCC(C(=O)NC1(CN2CCOCC2)CCCC1)n1cccn1` (stereo unspecified): -7.135%. On to `O=C(CN1CCSC2(CCCCC2)C1)NCC(F)(F)F`, for which the “Percent Effect” value is reported as -26.69%.

As to `CCOCc1nn(CC2CC2)c2c1CN(Cc1ccco1)CC2.O=C(O)C(F)(F)F`, the “Percent Effect” value is on record as -45.76%. Take `COCCN1CCC(CN(CC2CCCO2)C(=O)CCNC(C)=O)CC1` (stereo unspecified): the “Percent Effect” value is -5.608%. As for `COc1ccc(N(CCC(N)=O)C(=O)CSc2ccc(Cl)cc2)cc1`, the figure is -20.11%; as for `O=C(c1ccco1)N1CCCC(c2cc(C(F)F)n3ncnc3n2)C1` (stereo unspecified), -11.1%. In the case of `CCC(C)(C)NC(=O)c1scnc1Cl`, the “Percent Effect” value is 6.107%.

Turning to `COc1cc(NC(=O)NC2CCCC2)ccc1N1CCOC1=O`, the “Percent Effect” value stood at 8.686%. Regarding `COc1c(F)cc(F)cc1-c1nc2c([nH]1)CCNC2`, the “Percent Effect” value is listed as -0.5434%.

For `CCOCc1nc(N2CCCC2)sc1C(=O)NCCC(=O)OCC`, the “Percent Effect” value worked out at 118%. Next, `CC(c1cccc(Cl)c1)N1CCN(S(C)(=O)=O)CC1` (stereo unspecified): 0.53%; `O=C(C1CCC1)N1CCN(c2snc3ccccc23)CC1`: 4.764%; `Cc1cc(C)n(CCCNC(=O)C(C)NC(=O)CC2CCCCC2)n1` (stereo unspecified): 122.8%. As for `COc1cc(-c2n[nH]c(CO)n2)cc(OC)c1OC`, the “Percent Effect” value is recorded as 101.2%. For `O=C(NCc1ccoc1)c1ccc(C2CCCN2CC2CCOCC2)s1` (stereo unspecified), the “Percent Effect” value was -3.898%. For the compound `COCCO[C@@H]1CCN(C(=O)c2ccc(C)o2)[C@@H]1Cc1cnn(C)c1`, the “Percent Effect” value was -2.237%.

Turning to `O=C(CN1CCc2c(ncn2C2CC2)C1)NC1CC1`, the “Percent Effect” value is reported as -2.463%. As for `OCCC1CN(c2ncnc3[nH]cnc23)CCN1Cc1ccccc1F` (stereo unspecified), the figure is -3.014%; as for `O=C(c1cscn1)N1CCn2cnc(COCC3CC3)c2C1`, -4.402%; as for `CCSc1ccccc1C(=O)NCC1CCN(Cc2ccsc2)CC1`, 107.8%. Next, `Cc1ccc(C2C3=C(COC3=O)Nc3[nH]nc(C)c32)cc1C` (stereo unspecified): 8.246%; `Cc1cnn(CC2CCCN2C(=O)CCc2nc3ccccc3[nH]2)c1` (stereo unspecified): 1.047%; `Cc1ccc2c(c1)nc1n2[C@@H](CNC(=O)c2cncnc2)COC1`: -17.88%. As for `CCc1nnc(Nc2cc(C)nc(C3CN(C(C)=O)CCO3)c2)s1` (stereo unspecified), the figure is 108.4%; as for `CNC(=O)c1ccnc(CC2COc3c(cccc3OC)C2)c1` (stereo unspecified), 100.6%; as for `COC1COC2(CCN(C(=O)c3ccc4ccccc4c3)CC2)C1` (stereo unspecified), 112.4%.

In the case of `COc1cccc(OC)c1C(=O)N1CCN(c2ccccc2F)CC1`, the “Percent Effect” value is -1.098%. `COc1cncc(N2CCN(Cc3cccn3C)CC2)n1`: the “Percent Effect” value was -11%.

In the case of `CSc1nc2ncc3c(=O)n(C)ccc3n2n1`, the “Percent Effect” value was 108.2%.

With `CCCN(CC1COc2ccccc2O1)C(=O)CCn1cncn1` (stereo unspecified), the “Percent Effect” value is reported as -2.229%. On to `COc1cc(CNc2nncs2)cc(OC)c1OC`, for which the “Percent Effect” value is recorded as -2.056%. As for `Cc1cnn(CCC(=O)N2C[C@H]3CC[C@@H]2CN(CC(=O)N(C)C)C3)c1`, the figure is -5.732%. Turning to `O=C(CN1CCOC(CNc2cccnn2)C1)N1CCCCC1` (stereo unspecified), the “Percent Effect” value amounted to 113.9%.

For the compound `CC(C)N(Cc1ccccc1)C(=O)NCCNC(=O)c1cccnc1`, the “Percent Effect” value amounted to -12.62%.

With `CC1(C(=O)N2CCC(n3cc(C4(O)CCCC4)nn3)CC2)CCCCC1`, the “Percent Effect” value is reported as -2.498%. As for `O=C(NC1CC(=O)N(Cc2cccc(F)c2)C1)c1ccncc1` (stereo unspecified), the “Percent Effect” value is recorded as 2.208%. For the compound `CN(C)C(=O)CN1CCN(Cc2coc(-c3cccc(F)c3)n2)CC1`, the “Percent Effect” value was 102.1%. Consider `O=C(Cn1cc(-c2ccccc2)ncc1=O)Nc1ccncc1`, for which the “Percent Effect” value came to 8.409%. As for `O=C1CN(c2ccc(CNc3cncc(-n4cccn4)n3)cc2)CCN1`, the figure is 17.5%.

In the case of `CC(C)(C)NS(=O)(=O)c1ccccc1CNCc1ccccc1`, the “Percent Effect” value was 8.138%. As for `CN(C)C(=O)N1CCC2(CC1)CCN(c1ncccn1)C2.O=C(O)C(F)(F)F`, the figure is 115.8%; as for `CC(=O)N1CCC2(C1)c1ccccc1S(=O)(=O)N2Cc1ccccc1` (stereo unspecified), 103.8%.

For `Cc1nc2n(n1)CC(NCc1nc(C)c(C)o1)CC2` (stereo unspecified), the “Percent Effect” value is -8.158%. For the compound `Cn1nnc(NCc2ccc(OCc3ccc(Cl)cc3)cc2)n1`, the “Percent Effect” value was found to be 101.9%.

On to `Cc1nc(COCC2CN(C(=O)N(C)C)Cc3nccn3C2)cs1.O=C(O)C(F)(F)F` (stereo unspecified), for which the “Percent Effect” value is given as 91.86%. Turning to `Cc1ccc([C@@H]2CN(S(=O)(=O)N(C)C)C[C@H]2N(C)C)cc1`, the “Percent Effect” value is on record as 0.6697%.

Regarding `Cc1nc(CN2CCC(C(=O)O)(n3ccc(C(C)C)n3)CC2)co1`, the “Percent Effect” value stood at 99.57%.

`CC(=O)N1CCCC1c1csc(Nc2cnccn2)n1` (stereo unspecified): the “Percent Effect” value stood at -5.394%.

For the compound `CCn1cc(NC(=O)C2CCN(Cc3noc(C(C)C)n3)CC2)cn1`, the “Percent Effect” value is recorded as 3.174%. As for `CC(CNC(=O)N1CCN(c2ncccn2)CC1)Cc1cccs1` (stereo unspecified), the figure is -35.53%; as for `CSC1(CNC(=O)N(C)Cc2ccc(C)s2)CCOCC1`, -11.34%. On to `CC(C)S(=O)(=O)C(C)C(=O)Nc1ccc2oc(C3CC3)nc2c1` (stereo unspecified), for which the “Percent Effect” value is reported as -8.387%. `CCc1nsc(NC2CCCn3nc(COC)nc32)n1` (stereo unspecified): the “Percent Effect” value is -2.766%.
